High-throughput results as filed in PubChem.
Luciferase inh: Photinus pyralis luciferase inhibition | 76,000 compounds, 2.5% hits | Potency, µM (doses to about 115 µM), usual class: inhibitors | purified P. pyralis luciferase, luminescence, biochemical; further: nearly all actives have a fitted effect of over 65% in size
Target sequence (P08659 whole entry, looked up): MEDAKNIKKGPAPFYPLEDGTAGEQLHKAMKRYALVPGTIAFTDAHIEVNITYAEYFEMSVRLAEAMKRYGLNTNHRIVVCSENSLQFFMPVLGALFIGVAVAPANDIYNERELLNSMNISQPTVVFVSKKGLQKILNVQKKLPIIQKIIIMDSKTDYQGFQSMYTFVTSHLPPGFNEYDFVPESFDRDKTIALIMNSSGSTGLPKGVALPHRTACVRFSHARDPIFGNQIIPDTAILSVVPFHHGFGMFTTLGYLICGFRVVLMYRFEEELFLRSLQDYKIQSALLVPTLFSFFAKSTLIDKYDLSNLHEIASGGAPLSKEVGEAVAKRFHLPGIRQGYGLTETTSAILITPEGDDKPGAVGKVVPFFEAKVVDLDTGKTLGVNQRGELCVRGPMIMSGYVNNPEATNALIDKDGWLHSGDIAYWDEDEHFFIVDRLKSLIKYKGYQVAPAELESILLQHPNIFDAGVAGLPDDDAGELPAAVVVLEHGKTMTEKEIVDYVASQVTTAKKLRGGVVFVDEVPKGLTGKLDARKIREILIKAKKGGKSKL
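Inhibitors were tested against purified firefly luciferase in a biochemical, low-substrate format (both substrates at 10uM) and luminescence measured with a CCD imager.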
HEK293 tox: HEK 293 cell cytotoxicity; HEK 293 viability, ATP luminescence (CellTiter-Glo), 48-72 h; Potency, µM (top dose mostly 115 µM), actives largely listed as inhibitors; 94,000 compounds, 6.6% hits; AID 1345083; further: nearly all actives have a fitted effect of over 60% in size
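CellTiter-Glo luminescence (cellular ATP) was read after 48 or 72 hr of compound exposure at 37 degree Celsius. Cells were HEK 293 plated at 250 cells/well.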
3T3 cytotox: NIH 3T3 cell cytotoxicity; AID 1345082; 94,000 compounds, 4.3% hits; Potency, µM (doses to about 96.7 µM), most hits filed as inhibitors; NIH 3T3 viability, CellTiter-Glo ATP luminescence, 48-72 h; further: nearly all actives have a fitted effect of over 55% in size
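Viability of NIH 3T3 cells after 48 or 72 hr compound treatment at 37 °C was assessed by CellTiter-Glo, with luminescence imaged following a 10 min room-temperature step.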
hNpr1 antagonist: human Npr1 receptor antagonism; P16066; HEK293 hNpr1 GloSensor cGMP, ANP-stimulated luminescence; Potency, µM (series often up to 46.3 µM), usual class: inhibitors; 76,000 compounds, 1.6% hits; calls by dose curve; further: nearly all actives have a fitted effect of over 60% in size
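HEK293 cells stably expressing human Npr1 and cGMP GloSensor pGS-40F, loaded 2 h with 2% GloSensor reagent, given compound 30 min at room temperature. Luminescence read before and 20 min after 0.1 nM hNppA.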
Hits are given with their value; 0 = inactive; ? = inconclusive; - = no result shown. Only some compounds are listed: those with a hit (about 11% of all), similar ones and a draw of the others. Unless noted, the call rests on the fitted dose curve; in most records, active means well fitted curve in the direction sought with a large enough effect; inconclusive means small, poorly fitted or top-dose-only effect, or another doubt; inactive means no such curve, though single readings can be large; an effect the other way counts as inactive or inconclusive.

SMILES	Luciferase inh	HEK293 tox	3T3 cytotox	hNpr1 antagonist
COC(=O)[C@@H]1Cc2c([nH]c3ccccc23)[C@H]2C[C@@H](NCc3cccnc3)C[C@@H](c3ccc(F)cc3)N21	0	22µM	20µM	0
O=C1c2c(nc(COc3cccc(Cl)c3)n2Cc2ccccc2)NCCN1CC1CC1	0	100µM	?	0
CNC(=O)CCn1ncc2cc(OCc3ccccc3-c3cccc(OC)c3F)ccc21	0	?	44.7µM	0
Cc1noc(C)c1-c1cc2c(c(-c3ccc(CO)cc3)c1)C(=O)N(C)C2	0	?	79µM	0
Cc1ccc(CN2CC(Oc3ccccc3C(=O)N3CCOCC3)C2)cc1C	0	44.7µM	?	0
CCCn1cc(-c2ccncc2)cc1C(=O)NCc1cccc(F)c1	0	?	?	0
COc1ccc(C(=O)N2CC(Oc3ccc(-c4nc(-c5ccccc5)no4)cc3)C2)cc1	0	0	0	0
Cc1ccc(-c2cnc([C@@H]3COCCN3C(C)C)[nH]2)cc1	0	112µM	?	0
N#Cc1ccc2nc([C@H]3CCN(Cc4ccccn4)C3)[nH]c2c1	?	100µM	63µM	0
O=C(NC1CCCC1)C1CCCN(Cc2cccc(-c3cccs3)c2)C1 (stereo not drawn)	-	45µM	?	-
Cc1nn(-c2ccccc2)c2c1C(C(C)C)N(C1CCCN([S+](C)(=O)[O-])C1)C2=O (stereo not drawn)	-	?	0	-
CN(C)C(C(=O)N1CCN(Cc2ccccc2C#N)CC1)c1ccc(F)cc1 (stereo not drawn)	0	0	0	0
O=C(Cc1c[nH]c2ncc(-c3ccc(Oc4ccccc4)cc3)cc12)NCc1cccnc1	0	39.8µM	?	?
O=C(NC1CCN(c2cnn(Cc3ccccc3)c(=O)c2)CC1)C1CCCCC1	0	?	0	0
COC(=O)[C@@H]1C[C@H](NC(=O)CCCc2cccs2)CN1C	0	0	0	0
CC(C)c1ccc(CN2CCc3ncc(C(=O)Nc4ccccc4)n3CC2)cc1	0	31.6µM	28.2µM	0
COc1cccc(C(=O)N2C[C@H]3CNC(=O)[C@]34CCCC[C@@H]24)c1	-	0	0	-
COc1ccc(CN2CC3(C2)C(=O)N(Cc2cccc(Cl)c2)C(=O)[C@@H]2C[C@@H](O)CN23)c2ccccc12	0	?	?	0
O=c1cc(-c2ccncc2)oc2c(-c3cccc(CO)c3)nccc12	0	0	45µM	0
CC(C)c1ccc(CNC(=O)c2cc3n(n2)CC(c2ccc4c(c2)OCO4)OC3)cc1 (stereo not drawn)	0	39.8µM	?	0
CC(C)Cn1c(=O)c(C(=O)Nc2ccc(F)cc2)nc2cccnc21	-	0	0	-
Cc1ccc(-c2cccc(CN3CCCC3C(=O)N3CCC(C#N)CC3)c2)cc1Cl (stereo not drawn)	-	39.8µM	31.6µM	-
OCC1(Cc2ccc(F)cc2)CCCN(c2nc3ccccc3s2)C1 (stereo not drawn)	0	39.8µM	?	?
COc1ccccc1-c1nnc([C@H]2CCN(Cc3ccccn3)C2)o1	0	?	35.5µM	0
Clc1cccc(CN2CC[C@H](c3nc4ccccc4s3)C2)c1	50.1µM	100µM	?	0
SMILES	Luciferase inh	HEK293 tox	3T3 cytotox	hNpr1 antagonist
COc1ccc(-c2noc(CC3CCN(C(=O)c4cc(OC)c(OC)c(OC)c4)CC3)n2)cc1	0	?	12.6µM	?
COC[C@@H]1CN(Cc2ccc(OC)cc2)C[C@H]1C(=O)N(C)C	0	0	0	0
CC(C)CCN1CCC2(C1)C(=NC1CCCC1)NC(=O)N2c1cccnc1 (stereo not drawn)	-	0	32µM	-
Cc1ccc(CC(=O)N2CCC3(C2)C(=O)N(C)c2ccccc23)cc1 (stereo not drawn)	0	0	?	0
Cc1ccc(NC(=O)C2CCN(C(=O)c3nnn4c3COC(c3ccc(C)cc3)C4)CC2)cc1 (stereo not drawn)	?	0	0	0
Cn1nc(C2CC2)n(C2CCN(C(=O)c3ccsc3)CC2)c1=O	-	0	0	-
O=C(NCc1ccc(F)cc1)C1CCc2nnc(-c3ccc(F)cc3)n21 (stereo not drawn)	-	0	0	-
COc1ccc(-c2noc(-c3cccn3CC(=O)Nc3ccc(F)c(F)c3)n2)cc1F	0	0	?	0
O=C(Cc1cccc(Cl)c1)N1CCN(c2nccc(Nc3ccccc3Cl)n2)CC1	-	35.5µM	14.1µM	-
Fc1ccc(CN2CC[C@H](c3nnc(Cc4ccccc4)o3)C2)cc1F	0	?	?	0
COc1ccc(C2=NOC3(CCN(Cc4ccc(F)cc4)C3)C2)cc1 (stereo not drawn)	0	79.4µM	?	?
CCN1CCN(C(=O)c2cc(-c3ccc(Cl)cc3Cl)c3nncn3n2)CC1	-	0	0	-
COc1ccc(C(=O)N2CC(n3cc(COCC4CC4)nn3)C2)c(OC)n1	-	0	0	-
O=C(Nc1cccnc1)[C@@H]1C[C@@H](c2ccc(F)cc2)N(Cc2ccccc2)C1	0	?	79µM	?
O=C1CO[C@H]2CCN(Cc3ccccc3O)CC[C@@H]2N1c1ccccc1	0	0	?	0
Fc1ccc(-c2cc(CC3(NCc4ccc(OC(F)(F)F)cc4)COC3)no2)cc1	0	79.4µM	100µM	?
CCCCc1ncc(CN(C)CC2CCCN(CCc3ccc(F)cc3)C2)[nH]1 (stereo not drawn)	0	39.8µM	?	0
Cc1ccc(NC(=O)C2CCN(C(=O)N3CC4CC(C3)[C@H]3CCCC(=O)N3C4)CC2)cc1 (stereo partly drawn)	0	0	0	0
O=C(C[C@@H]1CCNC[C@@H]1Cc1cc(-c2ccc(F)cc2)on1)NCc1cccnc1	0	0	0	0
Cc1cccc2nc(CNC(=O)c3cc(COc4ccc(F)cc4F)on3)cn12	0	?	31.6µM	0
COc1ccc(C(=O)Nc2ccc(-c3nnc4n3CCCC4)cc2)cc1	0	0	0	0
Cn1cccc1CN1CCCC(C(=O)NCc2ccccc2)CCNC(=O)CC1 (stereo not drawn)	0	79µM	?	0
Cc1noc2c(-c3cccc(CO)c3)cc(-c3cccc(C(F)(F)F)c3)nc12	0	44.7µM	25.1µM	0
CNC(=O)c1cc(C)nc2onc(C3CCCN(C(=O)C4CCCC4)C3)c12 (stereo not drawn)	-	0	0	-
COc1ccc(-c2cc(-c3ccccc3O)cn3cncc23)cc1	0	100µM	?	0
SMILES	Luciferase inh	HEK293 tox	3T3 cytotox	hNpr1 antagonist
CCOC(=O)C1(Cc2cccc(C(F)(F)F)c2)CCN(Cc2cc(C(C)C)n[nH]2)CC1	0	25µM	?	?
CN1CCOc2c(C(=O)NCCc3cnc[nH]3)cc(-c3cccc4[nH]ccc34)cc21	?	?	89µM	0
COCC(=O)N[C@H]1C[C@H]2C(=O)NC[C@@H](CCC(=O)NCc3cccnc3)N2C1	0	0	0	0
COc1ccc(CNC2(Cc3cc(-c4ccc(F)cc4)on3)COC2)cc1	0	?	?	0
O=C(OCc1ccccc1)N1CCOCC12CCN(Cc1ccccc1F)CC2	0	?	?	0
COc1ccc(C(=O)Nc2ccc([C@H]3OCC(=O)N(Cc4ccc(F)cc4)[C@@H]3CO)cc2)cc1	44.7µM	?	0	0
O=C(NCCc1ccccc1)c1c[nH]c2ncccc12	20µM	0	0	0
CC(=O)Nc1cccc(-c2ccnc(-c3nnc(C)n3CCN3CCOCC3)c2)c1	0	0	?	0
